Data on 40 compounds can be found in PubChem BioAssay (NCI).

The panel holds about 83,000 compounds, 20% with a hit somewhere; the sample as a whole holds those more often.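 Cells were grown in 96-well plates and exposed to the test compound at a single concentration for 48 hours; results are reported as percent growth, with values below 10 considered active.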 Values without a mark were called inactive. Active and inactive are the calls of the source.

The test concerns HOP-92 NSCLC. Nature of the test: NCI-60 one-dose screen, 48 h (100 = growth as untreated, 0 = no growth, -100 = all killed). As to conditions: 10 µM unless noted.
In the case of `COc1ccc2ncccc2c1Cc1c(OC)ccc2ncccc12`, the growth was 58.1%. The value for `COc1cc(C2CC(C3C(=O)N(C)C(=O)N(C)C3=O)=NN2c2cc(Cl)cc(Cl)c2)cc(OC)c1OC` (stereo not given) was 88.5%. Turning to `Cc1sc2nc(NCc3ccccc3)[nH]c(=O)c2c1C`, the growth is 69.4%. The value for `Cc1cc2c(cc1C)[n+](Cc1ccc3ccccc3n1)cn2Cc1ccc2ccccc2n1` was -27.3% (active); that for `COc1cc(/C=C2\CN(S(=O)(=O)c3ccc(C)cc3)C/C(=C\c3cc(CN4CCOCC4)c(O)c(OC)c3)C2=O)cc(CN2CCOCC2)c1O` was -30.3% (active); that for `O=C1NCCc2c1noc2-c1ccccc1` was 104%. The same measure for `C[C@]12CCC(=O)C=C1CC[C@H]1[C@@H]3C[C@@H](O)[C@](O)(C(=O)CO)[C@@]3(C)C[C@H](O)[C@@]12F`: 80.3%. The same measure for `C/C(=C\CCc1ccsc1)CC/C=C(\C)CCCN1CCSCC1`: 73.3%; for `COC(=O)Nc1ccc2ccc3c(NC(=O)OC)ccc4ccc1c2c43` (tested in a mixture with another compound): 9.3% (active); for `O=C(Nc1nc2c(C(F)(F)F)cccc2s1)c1cc(Cl)ccc1O`: -27.8% (active). `COc1cc(C2=NN(C=O)C(c3cccc(Nc4ccnc5cc(Cl)ccc45)c3)C2)cc(OC)c1OC` (stereo not given): the growth was 53.9%. The same measure for `COc1cccc(-c2nc(-c3ccc(N)cc3)co2)c1`: 86.8%; for `C[C@@H]1[C@H]2[C@H](C=C3[C@@H]4CC[C@H]5Cc6nc7c(nc6C[C@]5(C)[C@H]4C[C@@H](O)[C@@]32C)C[C@@H]2CC[C@H]3C4=C[C@@H]5O[C@@]6(CC[C@](C)(CO)O6)[C@@H](C)[C@@]5(O)[C@@]4(C)[C@H](O)C[C@@H]3[C@@]2(C)C7)O[C@]12CCC(C)(C)O2`: -4.69% (active); for `O=C(CNC(=O)c1cccc2ccccc12)Nc1ccccc1Oc1cccc(O)c1`: 72.9% [5 µM]. Take `CCN(CC)CCNCC(=O)Oc1ccc(/C=C/C(=O)CC(=O)/C=C/c2ccc(OC(=O)CNCCN(CC)CC)c(OC)c2)cc1OC`: the growth is 39.1%.

As to `COc1ccc(-c2cc(-c3nnc(SCC(=O)Nc4ccc(C(C)=O)cc4)n3-c3ccccc3)c3ccccc3n2)cc1OC`, the growth was 104%. With `COc1ccc2c(c1)[n+](=O)c(C(=O)/C=C/c1cc(OC)c(OC)c(OC)c1)c(C)n2[O-]`, the growth is 63.7%.

As to `COc1ccc(-c2nc3sc4c(c3c(=O)[nH]2)CCCCCC4)cc1`, the growth is 73.2%. The same measure for `CC(=O)Nc1c(Cl)cc2c(c1Cl)Cc1cc([N+](=O)[O-])ccc1-2`: 53.3%. The value for `CCN(CC)CCCCCCCNc1c2ccc(Cl)cc2nc2ccc(OC)cc12` was -62.1% (active).

For `COc1cc(/C=C/c2cc(/C=C/c3ccc(O)c(OC)c3)n(C(=O)c3ccc(Cl)cc3)n2)ccc1O`, the growth was -2.95% (active).

Regarding `Cc1n(Cc2ccc3ccccc3c2)c2ccccc2[n+]1Cc1ccc2ccccc2c1`, the growth was -68.2% (active). As to `CCn1cnc(C[C@H](NC(=O)[C@H](CCCCNC(=O)Nc2cc(C(F)(F)F)cc(C(F)(F)F)c2)NC(=O)Nc2cc(C(F)(F)F)cc(C(F)(F)F)c2)C(=O)OC)c1`, the growth was -45.4% [100 µM] (active).

`O=C(Nc1cccc(-n2cc(-c3ccncc3)c(-c3cc(O)cc(Cl)c3)n2)c1)Nc1ccc(Cl)c(Cl)c1`: the growth is -30.5% (active). For `Oc1ccc(/C=N/Nc2nc3ccccc3s2)c(O)c1`, the growth was 62.8%. As to `Cc1csc(C#Cc2cncc(O)c2)n1`, the growth was 121%. The same measure for `COc1cc(/C=C/C(=O)CC(=O)/C=C/c2ccc(OC(=O)CCNC34CC5CC(CC(C5)C3)C4)c(OC)c2)ccc1OC(=O)CCNC12CC3CC(CC(C3)C1)C2`: 18.5%; for `N/C(=N\C(N)=N\c1nc2ccccc2s1)c1ccnc(Cl)c1`: 73.9%; for `COc1ccc(NS(=O)(=O)N2CCCCC2)cc1`: 84.6%. For the compound `C=C1CCC2C(C)(COC(=O)CC)C(OC(=O)CC)CCC2(C)C1C/C=C1/C(=O)OCC1OC(=O)CC` (stereo not given), the growth was -9.73% (active). The same measure for `Cc1[nH]ccc2cc3nc4ccccc4c3cc12`: 31.9%; for `CC(C)=CCCC(C)c1ccc(C)c2c1OCN(CC1CCNCC1)C2` (stereo not given): 12.3%; for `COc1ccc2c(c1)sc1nc(-c3ccc(N(C)C)cc3)cn12`: 34.3%. The same measure for `COc1cc(/C=C/C(=O)C(C(=O)/C=C/c2ccc(OC(=O)CCNc3nnc(C)s3)c(OC)c2)C(=O)CCNc2nnc(C)s2)ccc1OC(=O)CCNc1nnc(C)s1`: -16.4% (active); for `O=C(O)c1ccc2cccnc2c1O`: -29.3% (active); for `CC[C@@H](c1ccc(O)c(O)c1)[C@@H](CC)c1ccc(O)c(O)c1`: 69.6%. The value for `Cc1ccc(NC(=O)c2sc3nc4c(cc3c2N)C(=O)CCC4)cc1` was 48.1%; that for `CCOC(=O)/C=C1/SC(=Nc2ccc(C#N)cc2)N(Cc2ccco2)C1=O` was 37.2%. Take `COP(=O)(OC)C(c1ccc(O)cc1)(c1ccc(O)cc1)c1ccc(O)cc1`: the growth is 79.3%.

`COc1ccccc1-n1c(-c2ccc(O)cc2C)cn2c3c(=O)[nH]c(=O)n(C)c3nc12`: the growth is 49.4%.
